In ChEMBL document CHEMBL1961873, “Compounds: GSK PKIS; Assays: Nanosyn kinase panel” (2012):

Legend:
[1] = molecular target: Sphingosine kinase 1 (Homo sapiens) (UniProt Q9NYA1); conditions: at 1 µM;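 also: mean SPHK1 inhibition value reported from the GSK PKIS kinase panel screen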
[2] = molecular target: T1, Sphingosine kinase 2 (Homo sapiens) (UniProt Q9NRA0); conditions: at 0.1 µM
T1 sequence (whole entry): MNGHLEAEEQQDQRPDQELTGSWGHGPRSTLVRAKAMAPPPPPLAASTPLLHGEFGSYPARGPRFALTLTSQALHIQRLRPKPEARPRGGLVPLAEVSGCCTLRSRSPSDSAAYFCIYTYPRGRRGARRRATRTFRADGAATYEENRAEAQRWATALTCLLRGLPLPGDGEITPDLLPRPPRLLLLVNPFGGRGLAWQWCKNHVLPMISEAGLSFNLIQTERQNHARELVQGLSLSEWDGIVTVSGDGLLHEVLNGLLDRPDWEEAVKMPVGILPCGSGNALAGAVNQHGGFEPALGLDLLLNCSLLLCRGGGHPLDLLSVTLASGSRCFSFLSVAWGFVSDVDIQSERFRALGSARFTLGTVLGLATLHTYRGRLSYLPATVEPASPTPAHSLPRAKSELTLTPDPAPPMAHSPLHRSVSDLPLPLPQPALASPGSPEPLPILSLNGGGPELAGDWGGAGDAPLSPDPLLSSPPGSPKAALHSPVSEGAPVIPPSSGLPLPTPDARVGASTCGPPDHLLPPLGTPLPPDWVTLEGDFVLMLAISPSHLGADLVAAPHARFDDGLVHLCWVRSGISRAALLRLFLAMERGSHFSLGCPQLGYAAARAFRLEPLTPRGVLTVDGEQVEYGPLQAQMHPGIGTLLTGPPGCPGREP

[3] = molecular target: T1, Sphingosine kinase 2 (Homo sapiens); conditions: at 1 µM
[4] = molecular target: Casein kinase II subunit alpha (Homo sapiens) (UniProt P68400); conditions: at 0.1 µM
Chain of Casein kinase II subunit alpha (Homo sapiens) (P68400 whole entry, looked up): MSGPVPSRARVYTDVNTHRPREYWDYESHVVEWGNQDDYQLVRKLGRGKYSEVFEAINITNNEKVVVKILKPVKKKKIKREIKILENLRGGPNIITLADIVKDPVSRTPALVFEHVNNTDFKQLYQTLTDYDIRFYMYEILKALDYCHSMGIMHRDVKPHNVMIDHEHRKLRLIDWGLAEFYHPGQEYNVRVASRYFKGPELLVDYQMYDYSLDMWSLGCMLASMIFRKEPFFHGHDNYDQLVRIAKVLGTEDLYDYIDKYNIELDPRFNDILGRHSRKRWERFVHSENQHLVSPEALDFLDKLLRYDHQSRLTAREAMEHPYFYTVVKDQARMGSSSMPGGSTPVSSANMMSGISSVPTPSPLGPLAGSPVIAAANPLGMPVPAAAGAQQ

[5] = molecular target: Casein kinase II subunit alpha (Homo sapiens) (UniProt P68400); conditions: at 1 µM
[6] = molecular target: T2, Inhibitor of nuclear factor kappa-B kinase subunit alpha (Homo sapiens) (UniProt O15111); conditions: at 0.1 µM
T2 sequence (whole entry): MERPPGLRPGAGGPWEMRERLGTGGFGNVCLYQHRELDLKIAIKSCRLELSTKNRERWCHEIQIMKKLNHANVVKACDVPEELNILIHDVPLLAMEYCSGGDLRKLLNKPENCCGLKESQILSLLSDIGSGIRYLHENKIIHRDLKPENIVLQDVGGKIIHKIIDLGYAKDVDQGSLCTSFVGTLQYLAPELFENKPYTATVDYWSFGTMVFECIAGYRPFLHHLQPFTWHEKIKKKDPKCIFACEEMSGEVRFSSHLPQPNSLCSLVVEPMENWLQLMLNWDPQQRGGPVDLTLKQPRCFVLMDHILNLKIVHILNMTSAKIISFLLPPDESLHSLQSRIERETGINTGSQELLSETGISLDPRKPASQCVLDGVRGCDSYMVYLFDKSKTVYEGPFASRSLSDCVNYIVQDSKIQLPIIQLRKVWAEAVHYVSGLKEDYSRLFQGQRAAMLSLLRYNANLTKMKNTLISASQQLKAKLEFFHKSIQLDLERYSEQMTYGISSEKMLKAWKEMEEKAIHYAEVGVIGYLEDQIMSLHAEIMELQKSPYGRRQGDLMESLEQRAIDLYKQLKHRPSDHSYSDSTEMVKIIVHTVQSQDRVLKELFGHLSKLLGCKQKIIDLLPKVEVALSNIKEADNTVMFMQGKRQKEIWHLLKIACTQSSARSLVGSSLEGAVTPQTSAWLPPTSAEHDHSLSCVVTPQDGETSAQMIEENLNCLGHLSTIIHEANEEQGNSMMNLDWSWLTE

[7] = molecular target: T2, Inhibitor of nuclear factor kappa-B kinase subunit alpha (Homo sapiens); conditions: at 1 µM
[8] = molecular target: T3, Inhibitor of nuclear factor kappa-B kinase subunit beta (Homo sapiens) (UniProt O14920); conditions: at 0.1 µM
T3 sequence (whole entry): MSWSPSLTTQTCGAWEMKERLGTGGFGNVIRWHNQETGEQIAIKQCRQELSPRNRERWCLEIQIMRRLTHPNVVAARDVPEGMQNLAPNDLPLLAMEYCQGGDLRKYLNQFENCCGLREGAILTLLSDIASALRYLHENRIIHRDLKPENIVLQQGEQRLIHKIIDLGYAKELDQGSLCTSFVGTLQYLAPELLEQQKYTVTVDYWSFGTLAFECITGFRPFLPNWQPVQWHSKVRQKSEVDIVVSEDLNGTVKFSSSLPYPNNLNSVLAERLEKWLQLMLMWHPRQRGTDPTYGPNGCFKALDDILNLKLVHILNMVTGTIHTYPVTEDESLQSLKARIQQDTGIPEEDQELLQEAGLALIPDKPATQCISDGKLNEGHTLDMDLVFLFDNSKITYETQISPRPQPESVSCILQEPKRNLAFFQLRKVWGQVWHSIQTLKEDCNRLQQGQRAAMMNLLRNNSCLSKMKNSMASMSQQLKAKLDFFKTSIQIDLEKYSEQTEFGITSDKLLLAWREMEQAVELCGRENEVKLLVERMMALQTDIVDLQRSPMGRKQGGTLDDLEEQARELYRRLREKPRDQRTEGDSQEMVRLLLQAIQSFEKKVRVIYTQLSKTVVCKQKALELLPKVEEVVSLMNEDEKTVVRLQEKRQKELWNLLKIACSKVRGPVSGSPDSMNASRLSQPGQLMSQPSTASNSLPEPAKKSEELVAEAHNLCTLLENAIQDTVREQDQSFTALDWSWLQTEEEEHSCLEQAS

[9] = molecular target: T3, Inhibitor of nuclear factor kappa-B kinase subunit beta (Homo sapiens); conditions: at 1 µM
[10] = molecular target: T4, Inhibitor of nuclear factor kappa-B kinase subunit epsilon (Homo sapiens) (UniProt Q14164); conditions: at 0.1 µM
T4 sequence (whole entry): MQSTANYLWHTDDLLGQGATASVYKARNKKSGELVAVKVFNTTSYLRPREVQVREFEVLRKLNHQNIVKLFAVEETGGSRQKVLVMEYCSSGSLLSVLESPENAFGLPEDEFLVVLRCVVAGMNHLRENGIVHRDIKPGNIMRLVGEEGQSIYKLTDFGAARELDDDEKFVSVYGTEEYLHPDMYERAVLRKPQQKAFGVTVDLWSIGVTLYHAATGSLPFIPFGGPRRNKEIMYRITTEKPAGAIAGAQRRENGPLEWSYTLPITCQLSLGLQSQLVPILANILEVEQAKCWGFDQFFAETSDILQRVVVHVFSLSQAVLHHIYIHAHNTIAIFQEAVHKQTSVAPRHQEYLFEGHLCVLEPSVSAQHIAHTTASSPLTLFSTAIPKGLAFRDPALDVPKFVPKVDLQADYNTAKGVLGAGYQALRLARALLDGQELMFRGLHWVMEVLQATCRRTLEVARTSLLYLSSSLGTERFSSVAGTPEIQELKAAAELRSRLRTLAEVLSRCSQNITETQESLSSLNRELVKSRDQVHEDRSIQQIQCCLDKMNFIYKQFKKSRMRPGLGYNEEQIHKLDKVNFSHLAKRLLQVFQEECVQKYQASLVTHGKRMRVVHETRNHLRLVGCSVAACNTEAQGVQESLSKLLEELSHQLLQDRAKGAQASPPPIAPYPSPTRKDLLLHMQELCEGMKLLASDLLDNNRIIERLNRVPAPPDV

[11] = molecular target: T4, Inhibitor of nuclear factor kappa-B kinase subunit epsilon (Homo sapiens); conditions: at 1 µM
[12] = molecular target: T5, Serine/threonine-protein kinase Nek1 (Homo sapiens) (UniProt Q96PY6); conditions: at 0.1 µM
T5 sequence (whole entry): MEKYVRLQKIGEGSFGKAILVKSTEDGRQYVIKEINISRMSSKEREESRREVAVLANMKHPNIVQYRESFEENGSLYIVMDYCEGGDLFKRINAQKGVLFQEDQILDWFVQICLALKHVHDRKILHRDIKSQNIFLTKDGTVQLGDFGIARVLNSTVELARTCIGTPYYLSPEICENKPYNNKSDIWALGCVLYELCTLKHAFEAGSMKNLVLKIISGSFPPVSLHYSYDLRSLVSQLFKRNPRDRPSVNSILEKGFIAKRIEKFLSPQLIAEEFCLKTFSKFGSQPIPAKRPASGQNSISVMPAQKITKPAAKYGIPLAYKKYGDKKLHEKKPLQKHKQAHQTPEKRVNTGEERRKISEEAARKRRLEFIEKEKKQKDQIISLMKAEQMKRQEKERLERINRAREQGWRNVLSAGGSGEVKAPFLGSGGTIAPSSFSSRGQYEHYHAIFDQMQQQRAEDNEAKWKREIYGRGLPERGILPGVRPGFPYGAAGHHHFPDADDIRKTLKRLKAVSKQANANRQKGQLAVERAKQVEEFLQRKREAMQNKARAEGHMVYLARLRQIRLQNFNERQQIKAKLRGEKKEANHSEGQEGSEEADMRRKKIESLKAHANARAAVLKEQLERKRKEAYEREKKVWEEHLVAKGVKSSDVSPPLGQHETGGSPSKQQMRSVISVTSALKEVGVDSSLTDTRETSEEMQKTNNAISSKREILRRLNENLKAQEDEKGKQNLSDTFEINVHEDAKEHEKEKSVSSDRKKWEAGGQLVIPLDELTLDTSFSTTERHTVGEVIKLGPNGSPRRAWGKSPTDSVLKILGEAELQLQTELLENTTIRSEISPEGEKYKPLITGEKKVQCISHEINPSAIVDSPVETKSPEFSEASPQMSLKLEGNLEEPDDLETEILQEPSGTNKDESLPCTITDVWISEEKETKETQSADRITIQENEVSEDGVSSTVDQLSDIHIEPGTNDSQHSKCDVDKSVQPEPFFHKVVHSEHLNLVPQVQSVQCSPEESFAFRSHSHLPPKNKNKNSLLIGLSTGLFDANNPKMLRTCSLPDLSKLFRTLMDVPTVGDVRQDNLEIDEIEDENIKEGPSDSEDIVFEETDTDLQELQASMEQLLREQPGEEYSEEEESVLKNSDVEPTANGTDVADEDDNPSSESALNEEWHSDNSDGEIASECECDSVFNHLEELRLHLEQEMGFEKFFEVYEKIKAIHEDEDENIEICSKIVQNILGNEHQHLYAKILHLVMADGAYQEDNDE

[13] = molecular target: T5, Serine/threonine-protein kinase Nek1 (Homo sapiens); conditions: at 1 µM
[14] = molecular target: T6, Serine/threonine-protein kinase Nek2 (Homo sapiens) (UniProt P51955); conditions: at 0.1 µM
T6 sequence (whole entry): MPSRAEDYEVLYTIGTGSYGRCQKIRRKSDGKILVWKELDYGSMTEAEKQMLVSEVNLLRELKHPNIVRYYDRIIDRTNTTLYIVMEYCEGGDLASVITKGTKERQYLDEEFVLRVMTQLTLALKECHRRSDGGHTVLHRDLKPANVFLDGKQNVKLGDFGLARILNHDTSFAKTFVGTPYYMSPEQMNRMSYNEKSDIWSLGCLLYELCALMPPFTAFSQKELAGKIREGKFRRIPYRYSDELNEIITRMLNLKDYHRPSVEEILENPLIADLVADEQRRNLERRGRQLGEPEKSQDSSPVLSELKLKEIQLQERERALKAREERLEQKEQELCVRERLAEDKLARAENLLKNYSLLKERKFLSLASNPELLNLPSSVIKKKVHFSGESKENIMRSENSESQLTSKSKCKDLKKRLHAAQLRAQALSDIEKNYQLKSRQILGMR

[15] = molecular target: T6, Serine/threonine-protein kinase Nek2 (Homo sapiens); conditions: at 1 µM
[16] = molecular target: Serine/threonine-protein kinase Nek6 (Homo sapiens) (UniProt Q9HC98); conditions: at 0.1 µM
Chain of Serine/threonine-protein kinase Nek6 (Homo sapiens) (Q9HC98 whole entry): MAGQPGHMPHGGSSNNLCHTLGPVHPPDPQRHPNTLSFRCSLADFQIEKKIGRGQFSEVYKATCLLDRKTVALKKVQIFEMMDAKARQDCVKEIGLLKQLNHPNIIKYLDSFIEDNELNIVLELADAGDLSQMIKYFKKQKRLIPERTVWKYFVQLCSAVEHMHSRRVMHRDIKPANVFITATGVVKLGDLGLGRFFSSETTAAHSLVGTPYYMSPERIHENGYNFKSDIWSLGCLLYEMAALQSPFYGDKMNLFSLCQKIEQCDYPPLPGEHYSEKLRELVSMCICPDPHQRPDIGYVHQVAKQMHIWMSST

[17] = molecular target: Serine/threonine-protein kinase Nek6 (Homo sapiens) (UniProt Q9HC98); conditions: at 1 µM
[18] = molecular target: Serine/threonine-protein kinase Nek7 (Homo sapiens) (UniProt Q8TDX7); conditions: at 0.1 µM
Chain of Serine/threonine-protein kinase Nek7 (Homo sapiens) (Q8TDX7 whole entry, looked up): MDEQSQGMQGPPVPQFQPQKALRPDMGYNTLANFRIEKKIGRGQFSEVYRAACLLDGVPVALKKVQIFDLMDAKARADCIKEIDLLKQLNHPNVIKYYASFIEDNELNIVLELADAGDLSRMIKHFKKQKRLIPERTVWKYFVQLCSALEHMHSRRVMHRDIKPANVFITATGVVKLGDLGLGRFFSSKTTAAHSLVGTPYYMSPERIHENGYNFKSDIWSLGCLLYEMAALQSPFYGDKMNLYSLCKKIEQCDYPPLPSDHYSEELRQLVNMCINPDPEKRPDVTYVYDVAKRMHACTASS

[19] = molecular target: Serine/threonine-protein kinase Nek7 (Homo sapiens) (UniProt Q8TDX7); conditions: at 1 µM
[20] = molecular target: T7, Serine/threonine-protein kinase Nek9 (Homo sapiens) (UniProt Q8TD19); conditions: at 0.1 µM;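 also: reported value is the mean percent inhibition of NEK9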
T7 sequence (whole entry): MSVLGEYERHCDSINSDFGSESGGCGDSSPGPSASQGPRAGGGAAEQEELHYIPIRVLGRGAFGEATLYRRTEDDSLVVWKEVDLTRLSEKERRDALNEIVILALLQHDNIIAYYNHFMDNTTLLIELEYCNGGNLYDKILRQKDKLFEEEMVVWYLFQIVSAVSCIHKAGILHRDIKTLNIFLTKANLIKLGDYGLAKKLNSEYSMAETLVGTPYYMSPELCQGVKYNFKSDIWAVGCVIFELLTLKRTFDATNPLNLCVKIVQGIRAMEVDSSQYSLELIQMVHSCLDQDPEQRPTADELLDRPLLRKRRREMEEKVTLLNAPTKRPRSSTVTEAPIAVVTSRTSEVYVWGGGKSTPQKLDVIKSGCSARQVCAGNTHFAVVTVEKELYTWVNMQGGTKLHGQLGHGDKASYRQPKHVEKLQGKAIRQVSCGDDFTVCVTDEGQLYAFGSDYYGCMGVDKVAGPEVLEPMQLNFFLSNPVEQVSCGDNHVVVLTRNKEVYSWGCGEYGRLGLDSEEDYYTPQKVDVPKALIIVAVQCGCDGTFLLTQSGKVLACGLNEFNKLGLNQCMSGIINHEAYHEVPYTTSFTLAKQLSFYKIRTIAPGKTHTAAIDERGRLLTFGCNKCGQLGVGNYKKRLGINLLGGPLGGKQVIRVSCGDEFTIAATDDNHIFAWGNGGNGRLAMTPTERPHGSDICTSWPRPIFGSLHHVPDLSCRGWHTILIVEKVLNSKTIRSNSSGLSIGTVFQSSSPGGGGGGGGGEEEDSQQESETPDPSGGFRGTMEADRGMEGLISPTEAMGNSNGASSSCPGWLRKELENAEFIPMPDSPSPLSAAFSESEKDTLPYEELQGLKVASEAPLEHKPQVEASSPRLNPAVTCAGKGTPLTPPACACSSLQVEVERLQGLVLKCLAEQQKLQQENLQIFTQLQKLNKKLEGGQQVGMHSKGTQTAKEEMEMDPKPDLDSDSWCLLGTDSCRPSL

Chain of Sphingosine kinase 1 (Homo sapiens) (Q9NYA1 whole entry): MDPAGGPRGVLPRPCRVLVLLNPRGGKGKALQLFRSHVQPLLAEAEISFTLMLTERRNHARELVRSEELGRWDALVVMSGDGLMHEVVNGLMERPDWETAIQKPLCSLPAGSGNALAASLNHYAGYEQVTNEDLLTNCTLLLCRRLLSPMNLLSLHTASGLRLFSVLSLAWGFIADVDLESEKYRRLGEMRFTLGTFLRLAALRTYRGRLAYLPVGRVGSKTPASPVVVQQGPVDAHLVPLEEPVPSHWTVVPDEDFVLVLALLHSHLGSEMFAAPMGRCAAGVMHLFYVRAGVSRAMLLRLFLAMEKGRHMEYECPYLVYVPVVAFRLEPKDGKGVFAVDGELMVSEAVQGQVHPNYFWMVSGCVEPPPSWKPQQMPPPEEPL

Row | Compound | inhibition [1] | inhibition [2] | inhibition [3] | inhibition [4] | inhibition [5] | inhibition [6] | inhibition [7] | inhibition [8] | inhibition [9] | inhibition [10] | inhibition [11] | inhibition [12] | inhibition [13] | inhibition [14] | inhibition [15] | inhibition [16] | inhibition [17] | inhibition [18] | inhibition [19] | inhibition [20]
1 | Nc1nc(-c2ccc3c(c2)C(=Cc2cc(Br)c(O)c(Br)c2)C(=O)N3)cs1 | -0.49% | -0.01% | 0.02% | 2.7% | 24.1% | 9.67% | 2.3% | 0.26% | 0.06% | -3% | -0.65% | -0.4% | 2.14% | -0.41% | 2.78% | -0.92% | 3.09% | 2.05% | -1.46% | 2.02%
2 | O=C1NC(=O)C(c2ccc(Cl)cc2)=C1Nc1ccc(Cl)c(C(=O)O)c1 | -0.08% | 2.29% | 0.32% | -0.4% | -2.48% | 11.5% | 4.5% | 0.8% | -1.44% | -4.08% | -2.57% | -0.84% | -2.3% | -1.89% | -2.45% | 0.26% | 2.37% | -1.15% | -3.67% | -5.68%
